# Data from PubChem BioAssay (NCI).
# About 83,000 compounds went through this panel and 20% of them were active in at least one assay; those are over-represented in the sample as a whole.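 Cell lines were cultured in 96-well plates, exposed to a single compound concentration, and assessed for percent growth 48 hours later.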 A number with no mark means an inactive call. Calls of active or inactive are those of the source. The calls were made as follows: active = growth percent below 10; inactive = the rest.
# Legend:
# Assay in all cases: NCI-60 one-dose screen, 48 h (100 = growth as untreated, 0 = no growth, -100 = all killed)
# Conditions in all cases: 10 µM unless noted
# T-47D breast = tested on: T-47D breast
# BT-549 breast = tested on: BT-549 breast
# MDA-MB-435 melanoma = tested on: MDA-MB-435 melanoma
# SW-620 colon = tested on: SW-620 colon
# MCF7 breast = tested on: MCF7 breast
# HCT-116 colon = tested on: HCT-116 colon
# HCC-2998 colon = tested on: HCC-2998 colon
# KM12 colon = tested on: KM12 colon
SMILES,growth (T-47D breast),growth (BT-549 breast),growth (MDA-MB-435 melanoma),growth (SW-620 colon),growth (MCF7 breast),growth (HCT-116 colon),growth (HCC-2998 colon),growth (KM12 colon)
N#Cc1ccc2c(c1)C(=O)c1c-2n(CCCN)c(=O)c2cc([N+](=O)[O-])ccc12,-78.6% (active),-100% (active),-86.3% (active),-100% (active),-74.8% (active),-100% (active),-100% (active),-98% (active)
COc1ccc2[nH]c(C(=O)N3CCN(C(=O)OCc4ccc5c(Cl)cc(Cl)c(O)c5n4)CC3)cc2c1,-57.5% (active),-69.3% (active),-91% (active),-81.9% (active),-55.7% (active),-92.2% (active),-86.7% (active),-62.3% (active)
CCN(CC)Cc1cc(C=C2C(=O)NC(=S)NC2=O)cc(OC)c1O,114%,110%,105%,107%,97.6%,114%,118%,111%
O=C(Nc1ccccc1O)c1ccc(CNC(=O)c2sccc2Nc2ccnc(C(F)(F)F)c2)cc1,40.1%,59.5%,39.3%,41.9%,30.1%,26.3%,65.4%,60.9%
COC1=CC(c2ccc[nH]2)=N/C1=C\c1[nH]c(C)c(C(=O)OC(C)C)c1C,-69.2% (active),-7.21% (active),-66.2% (active),-29.2% (active),-35.5% (active),-90.3% (active),-53.2% (active),-66.3% (active)
CC1CCc2c(C(=O)Nc3ncc(Cc4cccc([N+](=O)[O-])c4)s3)csc2C1 (configuration not stated),27.8%,46.6%,-42% (active),23.3%,17.1%,19%,41.2%,18.2%
CSc1oc(C)nc1[P+](c1ccccc1)(c1ccccc1)c1ccccc1,8.57% (active),43.4%,41%,65.1%,23.5%,33.4%,42.8%,23%
C=C1C(=O)O[C@H]2[C@H]1CC/C(COC(=O)C(=O)c1cn(C)c3ccc(Cl)cc13)=C\CC[C@@]1(C)O[C@@H]21,-55.6% (active),-74.5% (active),-81.3% (active),-69.1% (active),-54.3% (active),-96.4% (active),-80.3% (active),-49.7% (active)
CCn1c(SCC(=O)N/N=C(\C)c2ccc(Cl)cc2)nc2c1c(=O)n(C)c(=O)n2C,98.3%,99%,100%,95.1%,95.8%,102%,102%,101%
N#Cc1c(-c2ccccc2)cc(-c2ccccc2)n(CCCC(=O)Nc2ccccc2N)c1=O,64.1%,55.4%,-15.6% (active),35%,36%,45%,85.7%,42.3%
CC(C)C1=NOC(=O)C1=Cc1cn(-c2ccccc2)nc1-c1ccc(F)cc1,76.9%,121%,77.4%,61.2%,50.8%,32.4%,79.8%,69.7%
c1ccc([P+](c2ccccc2)(c2ccccc2)c2ccc3c4ccc([P+](c5ccccc5)(c5ccccc5)c5ccccc5)c5cccc(c6cccc2c63)c54)cc1,23.6%,-1.26% (active),3.29% (active),10%,16.1%,8.67% (active),17.9%,-9.19% (active)
C=CCn1c(SCC(=O)Nc2ccc(C(=O)/C=C/c3ccc(Cl)cc3)cc2)nnc1-c1ccc(Br)cc1,88.9%,87.4%,26.9%,82.5%,13.4%,-80.4% (active),93.8%,69.9%
CCOCCNC1=C(Cl)C(=O)c2ccccc2C1=O,90.8%,107%,104%,110%,69.1%,88.1%,112%,91.4%
Cc1cccc(/C=C/c2c(C(=O)/C=C/c3ccccc3)c(C)nc3ccccc23)c1,-4.51% (active),2.21% (active),-66% (active),-14% (active),3.87% (active),-56.3% (active),-84.5% (active),-52.7% (active)
CC(C)(C)[Si](C)(C)OC1[C@@H](CNC(=O)NC(=O)NC(N)=O)O[C@@H](n2cnc3c(NC(=O)Nc4ccccc4)ncnc32)[C@H]1O[Si](C)(C)C(C)(C)C (some centres not stated),82.8%,95.4%,68.9%,55.9%,57.9%,20.5%,85.8%,61.5%
O=C1c2ccc3c4c5ccc(c24)C(=O)N1CCCOCCCCOCCCNCc1ccc(cc1)CNCCCOCCCCOCCCN(C3=O)C5=O,-48.7% (active),68.7%,-95.4% (active),-37.8% (active),-58.3% (active),-62.9% (active),-75% (active),-30.4% (active)
CCCNC(=O)Nc1ccc2cc3ccc(NC(=O)NCCC)cc3nc2c1,46.6%,82.1%,77.4%,92%,62.6%,76.3%,98.4%,70.9%
C=C(C)[C@@H]1CC[C@]2(CO)CC[C@]3(C)[C@H](CC[C@@H]4[C@@]5(C)CC[C@H](NCO)C(C)(C)[C@@H]5CC[C@]43C)[C@@H]12,-42.9% (active),74.3%,-84.5% (active),-79.7% (active),-62.8% (active),-62.1% (active),-63.3% (active),-77.5% (active)
CC(=O)c1c(C)nc2ccccc2c1/C=C/c1ccc(F)cc1,53.8%,87.1%,103%,97.1%,77.3%,74.6%,99%,90.7%
COCCNC(=O)Nc1ccc2nc(-c3cccs3)c(-c3cccs3)nc2c1,58.1%,94.4%,94.1%,89.2%,78.9%,92.7%,101%,95.2%
N#CC(C#N)N=Nc1ccc(Br)cc1,8.56% (active),49.2%,71.7%,18.4%,19.4%,13.4%,46%,80.8%
O=C(NNC(=O)c1ccc(NC(=O)c2ccccn2)cc1)Nc1ccc([N+](=O)[O-])cc1,99.2%,94.6%,106%,104%,95.7%,101%,109%,108%
CS(=O)(=O)Nc1cc(-c2ccc3ncnc(Nc4ccc5c(cnn5Cc5ccc(F)cc5)c4)c3c2)cnc1Cl,5.06% (active),9.27% (active),45.3%,43.1%,14.4%,57%,59.1%,71.8%
CCOC(=O)C#Cc1c(C(=O)OCC)nnn1Cc1ccc([N+](=O)[O-])cc1,23.8%,80.2%,75.2%,-40.5% (active),6.62% (active),43.4%,81.1%,92%
COc1cc(NS(=O)(=O)c2ccc(-c3cnc(C4CC4)o3)cc2)ccc1F,33.6%,44.6%,-21.3% (active),18%,12.7%,20.9%,38.4%,20.7%
COC1=CC(c2ccc[nH]2)=N/C1=C\c1[nH]c(C)c(CC(=O)OCc2ccccc2)c1CCC(=O)OCc1ccccc1,-3.22% (active),-31.6% (active),-49.2% (active),-30.9% (active),4.14% (active),-68.9% (active),-3.69% (active),-38.9% (active)

SMILES,growth (T-47D breast),growth (BT-549 breast),growth (MDA-MB-435 melanoma),growth (SW-620 colon),growth (MCF7 breast),growth (HCT-116 colon),growth (HCC-2998 colon),growth (KM12 colon)
O=C1c2ccccc2-c2c1c1c(=O)[nH]c3ccccc3c1n2Cc1ccccc1,62.6%,29.5%,71.1%,79.8%,56.5%,41%,55.4%,71.2%
CCOC(=O)[C@@H]1CSC(CC)=C(C(=O)O)N1,87.3%,101%,109%,105%,108%,94.1%,111%,114%
Cc1cc(C(=O)O)c(C)n1-c1cccc(C(=O)O)c1,84.1%,83.3%,100%,44.6%,61.2%,35.3%,101%,97.8%
CCCCC1=C(P(=O)(O)O)N[C@H](C(=O)O)CS1,96.7%,102%,101%,96.9%,89.3%,96.5%,89.2%,110%
COc1cc2ncnc(Nc3ccc(S(=O)(=O)Nc4cc(C)on4)cc3)c2cc1OCCCN1CCN(c2ccc(F)cc2)CC1,89.6%,119%,105%,100%,96.8%,108%,115%,107%
OCCn1cc(-c2nc(-c3c[nH]c4ncccc34)cs2)c2ccccc21,37.3%,76%,52.1%,91.5%,32.9%,85.2%,52%,48%
C1CN(SSN2CCOCC2)CCO1,-24.8% [100 µM] (active),-90% [100 µM] (active),0.278% [100 µM] (active),-56.4% [100 µM] (active),22.1% [100 µM],-75.5% [100 µM] (active),90.7% [100 µM],2.07% [100 µM] (active)
COc1ccccc1NC(=O)N=Nc1c(O)[nH]c2ccccc12,68.6%,97.9%,91%,84.4%,59%,93%,94.4%,94.8%
CC(C)=CC(=O)OCC(=O)O[C@@H]1C[C@]2(C(C)C)O[C@@]1(C)[C@@H]1CC[C@@H](C)[C@H]1[C@@H]2OC(=O)/C=C/c1ccccc1,65.1%,37.7%,91.7%,87.1%,71.5%,72.2%,90.7%,89.4%
Cc1cc(N2CCN(CCNc3ccnc4cc(Cl)ccc34)CC2)nc(N2CCOCC2)n1,55.9%,74.2%,80.1%,79.4%,53.3%,38.5%,37.4%,76.6%
Cc1cccc(CNc2c3ccccc3nc3ccccc23)c1,25.3%,67.3%,29.1%,17.2%,6.23% (active),9.81% (active),3.58% (active),25.6%
Cc1cn(-c2cc(NC(=O)c3cncc(C#Cc4cnc(N)c5ncccc45)c3)cc(C(F)(F)F)c2)cn1,83.6%,75.3%,55.5%,62.6%,73.9%,35.6%,79.8%,25%
O=C1Nc2ccccc2/C1=C/c1cccn1CCCCn1c2ccccc2c(=O)c2ccccc21,5.03% (active),74.5%,92.7%,98.8%,3.81% (active),74.2%,40.5%,13%
CNC(=O)c1[nH]cc(-c2ccc(OC)cc2)c1-c1cc(OC)c2c(c1OC)OCO2,92.3%,97.4%,99.6%,103%,97.5%,95.6%,101%,104%
CCn1cc(C(=O)NNC(=S)Nc2ccc(C)cc2)c(=O)c2ccc(C)nc21,88.1%,97.1%,101%,99.2%,97.2%,93%,92.7%,103%
O=c1c2cnn(-c3ccccc3)c2n2c(CN3CCOCC3)nnc2n1-c1ccccc1,81.9%,75.2%,112%,110%,99.3%,78.8%,104%,101%
C=CC[Se]C(=O)Cc1c(C)n(C(=O)c2ccc(Cl)cc2)c2ccc(OC)cc12,-24.3% (active),0.594% (active),8.15% (active),5.69% (active),-4.29% (active),5.41% (active),4.27% (active),-27.9% (active)
COc1ccc2c(c1)N(CCO)C1=C(C(=O)OC1)C2c1cccc(F)c1 (configuration not stated),56.7%,50%,-40.6% (active),26.9%,18.1%,4.87% (active),4.78% (active),15.5%
CN(C)CC(C)(C)C(=O)/C=C/c1ccccc1,-30.8% [25 µM] (active),-65% [25 µM] (active),-35.9% [25 µM] (active),-59.1% [25 µM] (active),-13.6% [25 µM] (active),-87.1% [25 µM] (active),-75.7% [25 µM] (active),-22.8% [25 µM] (active)
CCCCCCC12CCC(=O)N1CCc1cncn12 (configuration not stated),91.9%,114%,105%,102%,94.8%,106%,108%,113%
CC(=O)/C(=C\c1c(-c2ccccc2)[nH]c2ccccc12)S(C)(=O)=O,1.27% (active),4.06% (active),-42.7% (active),13.7%,6.97% (active),21.2%,36.8%,4.04% (active)
COc1ccc(C(C)=O)cc1S(=O)(=O)Nc1c(N)nc(SC)[nH]c1=O,116%,117%,97.7%,101%,92.9%,100%,99%,96.7%
COc1ccc(/C=C/C(=O)c2cc3c(N)c(C(=O)Nc4cccc5ccccc45)sc3nc2C)cc1,66.4%,87.5%,-18.8% (active),24.8%,13.5%,86.6%,94.9%,74.4%
c1ccc(-c2oc(-c3ccccc3)c(CN3CCCCC3)c2CN2CCCCC2)cc1,8.84% (active),43.3%,31.7%,39.6%,11.7%,20.9%,-22.9% (active),22%
CCC(=O)Oc1ccc(-c2ccccc2)cc1Br,101%,109%,109%,99.1%,93.6%,104%,112%,111%
CCN1C(=S)N(c2ccccc2)C2C1NN=c1s/c(=C3\C(=O)N(C(C)C)c4ccccc43)c(=O)n12 (configuration not stated),62.8%,96.6%,93.3%,75.6%,64.7%,41.7%,109%,81.7%
N#Cc1c(-c2ccc(Cl)cc2)nc(NN2C(=O)c3ccccc3C2=O)nc1N1CCOCC1,94.7%,112%,106%,98.8%,101%,99.5%,111%,107%
